Laboratory results taken from PubChem BioAssay AID652097 (National Center for Advancing Translational Sciences (NCATS), 2013).
Calls of active or inactive are those of the source.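 Rule for the calls: active = microscopy shows reduced glucosylceramide buildup in Gaucher patient macrophages after treatment; inactive = no reduction in glucosylceramide buildup seen.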

Assay: Extended Characterization of Activators of N370S glucocerebrosidase as a Potential Chaperone Treatment of Gaucher Disease: GC accumulation
Conditions: N370S Gaucher macrophages, immunofluorescence microscopy
Source text: Glucocerebrosidase (GCase) catalyzes the hydrolysis of beta-glucocerebroside (GC) to glucose and ceramide in lysosomes. Mutations in the glucocerebrosidase gene result in Gaucher disease, an autosomal recessive lysosomal storage disorder. Many of the mutations encountered in patients with Gaucher disease are missense alterations that may cause misfolding, decreased stability and/or mistrafficking of this lysosomal protein. […] These inhibitors include iminosugar analogs and other inhibitors that were discovered as part of previous work. However, the enhancement of enzyme activity by the chaperone action of an enzyme inhibitor must be balanced against the direct inhibition of the enzyme. […] In this extended characterization of our probe, we have further characterized the activity of probes in relevant models of Gaucher disease. This assay attempts to quantitate translocated glucocerebrosidase protein in patient-derived macrophages following extended compound incubation. NIH Chemical Genomics Center [NCGC] NIH Molecular Libraries Probe Production Centers Network [MLPCN] MLPCN Grant: MH086442 Assay Submitter (PI): Ellen Sidransky, NHGRI
Macrophages derived from N370S/N370S Gaucher patients and a control were seeded in Lab-Tek 4 chamber slides (Fisher Scientific, Pittsburgh, PA). After compound treatment, cells were fixed in 3% paraformaldehyde. […]

Row | Structure (SMILES) | outcome
1 | C#Cc1ccc(NC(=O)c2cnn3c(C)cc(C)nc23)cc1 | active; decreased
